Assay results as given in PubChem BioAssay (NCATS).
Where “and” joins values, the source holds several entries; their conditions need not be identical. Identical values can stand only once. Inconclusive results are not listed. Calls of active or inactive are those of the source. Calls follow the shape of the dose curve; as a rule, active = well fitted inhibition curve with a large enough effect; inconclusive = small, poorly fitted or top-dose-only effect; inactive = flat fitted curve, though single readings scatter.

Tested on: HEK293
Test: Cytotoxic Profiling of Annotated Libraries Using Quantitative High-Throughput Screening (AID 1296008); also: nearly all actives have a fitted effect of over 60% in size
Settings: Five cell lines viability, CellTiter-Glo ATP luminescence, 48-72 h; max response: active compounds read low
In short: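 Cells exposed to compounds for 48 or 72 hr at 37 degrees Celsius. Viability read as ATP-coupled luminescence with CellTiter-Glo after 10 min at room temperature.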
% is scaled to controls: 0 for no effect and ±100 for the full control effect; potency is read from the fitted curve at half-maximal effect.

| Structure (SMILES) | max response | outcome | Potency |
| --- | --- | --- | --- |
| CC(C)c1ccc2oc3nc(N)c(C(=O)O)cc3c(=O)c2c1 | 4.19% (inactive) and -0.504% (inactive) |  |  |
| c1cnc2cc3c(cc2n1)C1CNCC3C1 | -2.74% (inactive) and -10.4% (inactive) |  |  |
| Nc1nc(OCc2ccccc2)c2[nH]cnc2n1 |  | inactive |  |
| C[C@@H](N)C1CCC(C(=O)Nc2ccncc2)CC1 (stereo partly specified) |  | inactive |  |
| CCN(CC)CCOc1ccc(Cc2ccccc2)cc1 |  |  | 8.33 µM (active) |
| O=C(NCCO[N+](=O)[O-])c1cccnc1 |  | inactive |  |
| Oc1ccc(OCc2ccccc2)cc1 | -5.94% (inactive) and -19.5% (inactive) |  |  |
| Cc1nc(Nc2ncc(C(=O)Nc3c(C)cccc3Cl)s2)cc(N2CCN(CCO)CC2)n1 |  |  | 23.7 µM (active) |
| Cc1ccc(C(=O)c2cc(O)c(O)c([N+](=O)[O-])c2)cc1 |  | inactive |  |
| CC1(C)NC(=O)N(c2ccc([N+](=O)[O-])c(C(F)(F)F)c2)C1=O | -29% (inactive) |  |  |
| Cc1cc(=O)c2c(O)c3c(O)cc(=O)c4c3c3c(cc(O)c1c23)C(C)(C)C=4O |  |  | 2.59 µM (active) and 3.72 µM (active) |
| CNC[C@@H](O)[C@@H](O)[C@H](O)[C@H](O)CO |  | inactive |  |
| c1ccc2[nH]c(-c3cscn3)nc2c1 | -22.6% (inactive) and -4.05% (inactive) |  |  |
| Nc1ccc(S(N)(=O)=O)cc1 | 0.928% (inactive) and -22.2% (inactive) |  |  |
| CCOC(=O)c1c(C)n(C)c2ccc(O)cc12 | 0.41% (inactive) and 2.4% (inactive) |  |  |
| Nc1ncn([C@H]2C[C@H](O)[C@@H](CO)O2)c(=O)n1 |  |  | 18.7 µM (active) |
| OC(CN1CCN(c2cccc(Cl)c2)CC1)C(c1ccccc1)c1ccccc1 (stereo unspecified) |  |  | 9.35 µM (active) |
| Cc1c(OCC(F)(F)F)ccnc1CS(=O)c1nc2ccccc2[nH]1 (stereo unspecified) | 3.36% (inactive) |  |  |
| O=C(NOCC1CC1)c1ccc(F)c(F)c1Nc1ccc(I)cc1Cl |  |  | 18.7 µM (active) |

| Structure (SMILES) | max response | outcome | Potency |
| --- | --- | --- | --- |
| CC(C)[C@H](N)C(=O)OCCOCn1cnc2c(=O)[nH]c(N)nc21 | 4.44% (inactive) | inactive |  |
| O=C(O)c1cccnc1Nc1cccc(C(F)(F)F)c1 | -4.95% (inactive) |  |  |
| NC(=O)Cc1cccc(C(=O)c2ccccc2)c1N | -0.043% (inactive) and -1.4% (inactive) |  |  |
| Cc1ccc(NC(=O)c2ccc(CN3CCN(C)CC3)cc2)cc1Nc1nccc(-c2cccnc2)n1 |  |  | 18.7 µM (active) and 21.1 µM (active) and 11.6 µM (active) |
| Cc1cc(=O)oc2cc(O)ccc12 | 4.56% (inactive) | inactive |  |
| COc1ccccc1N1CCN(CCN(C(=O)C2CCCCC2)c2ccccn2)CC1 | 3.7% (inactive) |  |  |
| N[C@@H](Cc1cc(I)c(Oc2cc(I)c(O)c(I)c2)c(I)c1)C(=O)O | 0.988% (inactive) and -21.3% (inactive) and 2.79% (inactive) |  |  |
| Cc1nccn1CC1CCc2c(c3ccccc3n2C)C1=O (stereo unspecified) | -1.64% (inactive) and -12.7% (inactive) and -0.203% (inactive) |  |  |
| CN1CCC(=C2c3ccccc3CCc3sccc32)CC1 |  |  | 26.4 µM (active) and 10.6 µM (active) |
| CCC(C)(Oc1ccc(C2(c3ccc(OC(C)(CC)C(=O)O)cc3)CCCCC2)cc1)C(=O)O (stereo unspecified) | -7.29% (inactive) and -0.679% (inactive) |  |  |
| Cc1ccc(Nc2nccc(N(C)c3ccc4c(C)n(C)nc4c3)n2)cc1S(N)(=O)=O |  |  | 11.8 µM (active) |
| CC(S)C(=O)NCC(=O)O (stereo unspecified) | -0.0067% (inactive) and -3.71% (inactive) |  |  |
| C[C@H](Cn1cnc2c(N)ncnc21)OCP(=O)(O)O |  | inactive |  |
| COCCCOc1ccnc(CS(=O)c2nc3ccccc3[nH]2)c1C (stereo unspecified) | 1.81% (inactive) |  |  |
| CCOc1cc(CC(=O)N[C@@H](CC(C)C)c2ccccc2N2CCCCC2)ccc1C(=O)O |  | inactive |  |
| CCCCc1ccc2nc(NC(=O)OC)[nH]c2c1 |  |  | 14.8 nM (active) and 188 nM (active) |
| CNC[C@H](O)c1ccc(O)c(O)c1 | -3.32% (inactive) | inactive |  |
| CC1Cc2ccccc2N1NC(=O)c1ccc(Cl)c(S(N)(=O)=O)c1 (stereo unspecified) | 0.791% (inactive) and 0.879% (inactive) |  |  |
| COc1cc2c(cc1OC)C1CC(=O)C(CC(C)C)CN1CC2 (stereo unspecified) |  | inactive |  |
